# Results reported in the supplement of paper PMC9694430.
# System: T1, LOC_OS04G38480-cb003
# T1 sequence (whole entry): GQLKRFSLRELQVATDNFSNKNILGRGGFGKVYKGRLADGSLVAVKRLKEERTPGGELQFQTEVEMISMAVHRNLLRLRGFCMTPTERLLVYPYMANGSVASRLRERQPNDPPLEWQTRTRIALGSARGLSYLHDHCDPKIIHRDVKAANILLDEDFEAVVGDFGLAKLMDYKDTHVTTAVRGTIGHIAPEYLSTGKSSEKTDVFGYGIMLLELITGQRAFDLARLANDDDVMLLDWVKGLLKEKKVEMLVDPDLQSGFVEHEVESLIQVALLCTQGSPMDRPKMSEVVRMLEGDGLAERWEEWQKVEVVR
# Test: thermal shift delta Tm vs DMSO control; higher = stronger stabilization (binding)
# Details: 12.5 µM; protein concentration 2 µM
# Summary of the method: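 Rice kinase domain constructs, made in E. coli and purified, were placed in 96-well plates at 2 μM in 19.5 μl of 100 mM potassium phosphate pH 7.5, 150 mM NaCl, 10% glycerol and 5 × SYPRO Orange, with compound in DMSO. A temperature ramp from 25°C to 95°C at 0.05°C/s was used for differential scanning fluorimetry. The melting temperature shift is a triplicate mean compared with DMSO-only protein, derived from Boltzmann fits.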
# 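Note: purified Escherichia coli-expressed rice kinase domain construct.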
row,Structure (SMILES),thermal shift delta Tm [°C]
1,COc1ccc(N(C(=O)Oc2c(C)cccc2C)c2ccnc(Nc3ccc(N4CCN(C)CC4)cc3)n2)c(OC)c1,1.41
2,COc1cc([C@@H]2c3cc4c(cc3[C@H](O)[C@H]3COC(=O)[C@@H]23)OCO4)cc(OC)c1OC [Picropodophyllin (PPP)],0.78
3,Cc1ccccc1-n1c(Cn2ncc3c(N)ncnc32)nc2cccc(C)c2c1=O,-0.52
4,CC(C)(C)c1cc(C=C(C#N)C#N)cc(C(C)(C)C)c1O [Tyrphostin 9],1.65
5,C/C(O)=C(\C#N)C(=O)Nc1cc(Br)ccc1Br,1.9
6,COc1ccc2c(c1)/C(=C/c1cnc[nH]1)C(=O)N2,2.32
7,CCN1CCN(C(=O)Cc2ccc(Nc3ncc(F)c(Nc4ccc(C(=O)Nc5ccccc5Cl)cc4)n3)cc2)CC1 [Aurora A Inhibitor I],3.38
8,CC(C)(C)c1cc(C=C(C#N)C#N)cc(Br)c1O,-0.82
9,COc1ccc(C[C@H]2NC[C@H](O)[C@H]2OC(C)=O)cc1 [Anisomycin],0.22
10,O=c1[nH]c2ccc(Cl)cc2c(N[C@@H]2CN3CCC2CC3)c1-c1nc2ccccc2[nH]1,2.51
11,Cn1cc(C2=C(c3cn(C4CCN(Cc5ccccn5)CC4)c4ccccc34)C(=O)NC2=O)c2ccccc21,2.44
